Hits are enriched below; roughly 1.5% of the tested compounds scored in any of these assays.
BCLXL inh = inhibitors of human Bcl-xL. Q07817. GST-Bcl-xL / FITC-Bim BH3 peptide fluorescence polarization. inhibition, % at 10.9 µM. 320,000 compounds, 0.7% hits. AID 2129;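 active = inhibition above the mean of all tested compounds plus 3 SD, cutoff set per campaign, cut at about 30% in these data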;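 also: 0% = DMSO wells and 100% = unlabeled Bim-BH3 peptide competitor; inhibitors lower millipolarization by displacing the labeled peptide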
MEX-5 binding = C. elegans MEX-5 TCR-2 RNA binding activity; 300,000 compounds, 0.38% hits; MEX-5/FITC-TCR2 RNA binding, fluorescence polarization; active compounds read low; activity score (negative = inhibition of binding), % at 10 µM; AID 1832;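 active = inhibition past about -25% in most replicates, and total fluorescence under double the plate's negative control median, limit read from the data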;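 also: 0% = DMSO and -100% = 5 µM competing unlabeled TCR2 RNA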
GLD-1 TGE inh = GLD-1-TGE RNA interaction inhibition (C. elegans) | Q17339 | purified GLD-1 + fluorescein TGE RNA, fluorescence polarization | inhibition, % at 5.96 µM | 320,000 compounds, 0.44% hits | AID 2280;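 active = percent inhibition above a per-plate cutoff, the plate mean of test compounds plus 3 SD, cut at about 30% in these data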;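 also: 0% = DMSO wells with GLD-1 and probe and 100% = wells lacking GLD-1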
eLon inh = inhibits E. coli Lon protease. P0A9M0. purified E. coli Lon protease, fluorescence polarization. inhibition, % at 7.94 µM. AID 602123. 360,000 compounds, 0.42% hits; in the data active = inhibition above about 13%, passing the limit was not always enough;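 also: 0% = enzyme with probe and DMSO and 100% = no enzyme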
Target sequence (P0A9M0 whole entry, looked up): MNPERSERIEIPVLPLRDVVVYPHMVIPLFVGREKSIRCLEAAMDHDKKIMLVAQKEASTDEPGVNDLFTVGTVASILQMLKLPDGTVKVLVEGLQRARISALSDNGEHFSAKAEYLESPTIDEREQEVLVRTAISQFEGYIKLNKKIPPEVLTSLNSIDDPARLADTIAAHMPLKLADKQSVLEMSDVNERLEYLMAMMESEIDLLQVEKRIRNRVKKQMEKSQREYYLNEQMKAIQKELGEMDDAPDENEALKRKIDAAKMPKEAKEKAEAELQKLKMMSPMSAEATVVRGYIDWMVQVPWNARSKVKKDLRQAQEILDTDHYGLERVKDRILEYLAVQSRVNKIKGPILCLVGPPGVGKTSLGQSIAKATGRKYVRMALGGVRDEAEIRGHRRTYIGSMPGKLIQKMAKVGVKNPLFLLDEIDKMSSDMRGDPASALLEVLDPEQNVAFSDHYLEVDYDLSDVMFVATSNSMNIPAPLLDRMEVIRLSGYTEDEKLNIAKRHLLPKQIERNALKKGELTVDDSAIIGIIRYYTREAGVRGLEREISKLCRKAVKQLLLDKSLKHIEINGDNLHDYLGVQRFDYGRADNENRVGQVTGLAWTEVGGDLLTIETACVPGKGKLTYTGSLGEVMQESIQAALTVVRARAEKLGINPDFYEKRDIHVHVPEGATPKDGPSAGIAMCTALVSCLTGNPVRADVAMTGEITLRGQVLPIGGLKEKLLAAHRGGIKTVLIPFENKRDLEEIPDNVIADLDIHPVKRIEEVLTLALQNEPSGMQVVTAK
EBV gp42 inh = blocks Epstein-Barr virus glycoprotein 42 binding | Q1HVG2 | Fluorescence polarization binding assay, mP read-out | inhibition, % (tested at 21.74 µM) | 220,000 compounds, 0.42% hits; in the data active = inhibition above about 50%
MCL1 BIM primary = disrupts human MCL1 binding to BIM-BH3 peptide; inhibition, % at 10.9 µM; 320,000 compounds, 0.68% hits; GST-MCL1 / FITC-Bim-BH3 fluorescence polarization;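 active = inhibition above the mean inhibition of all tested compounds plus 3 SD, set per campaign, cut at about 40% in these data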;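 also: 0% = DMSO wells and 100% = unlabeled Bim-BH3 peptide control; higher means more loss of mP so more displacement of Bim peptide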
E coli Lon conf = E. coli Lon inhibition confirmation | shares compounds with eLon inh | purified E. coli Lon, fluorescence polarization | inhibition, % at 7.94 µM | 1,400 compounds, 31% hits; in the data active = inhibition above about 16%;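 also: 0% = enzyme with probe and DMSO and 100% = no enzyme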
Active calls of the source: *.

`CCC(=O)NC(c1cc(Cl)c2ccccc2c1O)C1CC1` (configuration not stated) gave BCLXL inh 150.8*, GLD-1 TGE inh -3.9, eLon inh 20.9*, MCL1 BIM primary -5.3 and E coli Lon conf -6.1.
`O=C1C(NS(=O)(=O)c2cccs2)=C(N2CCN(c3cccc(C(F)(F)F)c3)CC2)C(=O)c2ccccc21` gave BCLXL inh 17.0, MEX-5 binding -0.9, GLD-1 TGE inh 15.5, eLon inh 21.9*, EBV gp42 inh 31.4, MCL1 BIM primary 15.2 and E coli Lon conf -0.5.
Screening CC1(CCC(=O)N2CCCC(N3CCN(c4ccc(F)cc4)CC3)C2)CC1 (configuration not stated) returned BCLXL inh -1.5, MEX-5 binding 1.0, GLD-1 TGE inh 2.2, eLon inh 13.2*, MCL1 BIM primary 3.3 and E coli Lon conf -6.9.
Screening Cc1ccc(OCc2cc(C(=O)NC(C)Cc3cccc(C)n3)no2)cn1 (configuration not stated) returned BCLXL inh 9.2, GLD-1 TGE inh -2.2, eLon inh -5.4 and MCL1 BIM primary 8.3.
For O=C(Nc1cccc(S(=O)(=O)N2CCCCC2)c1)c1ccc2c(=O)n3c(nc2c1)CCCCC3 the results were BCLXL inh 6.5, MEX-5 binding -1.8, GLD-1 TGE inh 2.8, eLon inh 25.3*, EBV gp42 inh -2.6, MCL1 BIM primary -0.6 and E coli Lon conf 6.0.
`c1ccc2c(c1)ccn2CCCN1CCCCC1` gave eLon inh 4.3.
Screening CN(C)Cc1csc(NC(=O)Nc2ccccc2Oc2ccccc2)n1 returned eLon inh 86.2* and E coli Lon conf 6.1.
`CC(C)Cn1c(NCCN(C)C)nc2c1c(=O)[nH]c(=O)n2C` gave BCLXL inh 3.4, MEX-5 binding -0.3, GLD-1 TGE inh 3.7, eLon inh 23.8*, EBV gp42 inh 2.8, MCL1 BIM primary -0.5 and E coli Lon conf 0.8.
`CCOc1nc(NC2CCCC2)nc(N2CCC(C)CC2)n1` gave BCLXL inh 9.8, MEX-5 binding 1.4, GLD-1 TGE inh 9.0, eLon inh -2.6 and MCL1 BIM primary 2.1.
For CC(=O)N1N=C(c2ccc(C)cc2)CC1c1ccco1 (configuration not stated) the results were BCLXL inh -2.0, MEX-5 binding 2.8, GLD-1 TGE inh -0.5, eLon inh 4.9, EBV gp42 inh -4.3 and MCL1 BIM primary -9.1.
For O=C(CN1CCN(S(=O)(=O)c2ccccc2F)CC1)N1CCc2ccccc2C1 the results were GLD-1 TGE inh -0.8 and eLon inh -10.2.
`Cc1cc2cc(CNS(=O)(=O)c3ccc4ccccc4c3)ccc2n1C` gave BCLXL inh 8.4, MEX-5 binding 0.2, GLD-1 TGE inh 11.8, eLon inh 16.3*, EBV gp42 inh -2.8, MCL1 BIM primary 1.2 and E coli Lon conf 11.8.
Screening COc1ccc([C@H]2CC(=O)C=C(c3cccc4c3Oc3ccccc3S4)C2)cc1 returned BCLXL inh 4.5, GLD-1 TGE inh 3.0, eLon inh -12.9 and MCL1 BIM primary -2.8.
`COc1ccc(CNC(=O)Nc2cccc(Cl)c2)cc1` gave eLon inh -6.8.
`C=CCOn1c(=O)c(-c2cc3ccccc3o2)[n+]([O-])c2ccccc21` gave BCLXL inh 45.5*, MEX-5 binding -27.1*, GLD-1 TGE inh 6.7, eLon inh 17.2*, EBV gp42 inh -11.5, MCL1 BIM primary 39.0 and E coli Lon conf -212.9.
O=C1/C(=C/c2ccccc2)CCCc2ccccc21 was read as BCLXL inh 2.4, MEX-5 binding -0.7, GLD-1 TGE inh -4.0, eLon inh -2.1, EBV gp42 inh -5.9 and MCL1 BIM primary 5.4.
COC(=O)c1[nH]c2cccc(OC)c2c1NC(=O)CCN1CCN(c2ccccc2OC)CC1 was read as BCLXL inh -11.6, MEX-5 binding -0.5, GLD-1 TGE inh -3.5, eLon inh 20.7*, EBV gp42 inh -16.2, MCL1 BIM primary 9.4 and E coli Lon conf 6.5.
Screening O=C(CN1C(=O)COc2ccccc21)NCCN1CCOCC1 returned BCLXL inh 2.9, MEX-5 binding 0.1, GLD-1 TGE inh 5.1, eLon inh -2.1 and MCL1 BIM primary -6.8.
`COC(=O)N1CCCC(c2cc(C(=O)Nc3ccccc3Cl)no2)C1` (configuration not stated) gave eLon inh 52.2* and E coli Lon conf 0.9.
C=CC[C@@H](CC(=O)N(CCO)Cc1ccccc1)C(=O)N[C@@H](COC(=O)[C@H](CC=C)CC(=O)OC(C)(C)C)Cc1c[nH]c2ccccc12 was read as GLD-1 TGE inh 1.5 and eLon inh -3.9.
O=C(NCc1ccccn1)c1c(-c2ccccc2)sc2ccccc12 was read as GLD-1 TGE inh 2.1 and eLon inh 17.7.
`C=C(CCO)C1=CCN(S(=O)C(C)(C)C)[C@H]1CCO` (some centres not stated) gave eLon inh -9.5.
`Cc1cc2cc(CNC(=O)Nc3cccc(Cl)c3)ccc2n1C` gave BCLXL inh 14.0, MEX-5 binding -2.2, GLD-1 TGE inh 15.7, eLon inh 40.2*, EBV gp42 inh -13.6, MCL1 BIM primary 9.4 and E coli Lon conf 44.8*.
CCc1ccc(/C=C2\Oc3cc(OS(C)(=O)=O)ccc3C2=O)cc1 was read as BCLXL inh -2.8, MEX-5 binding -1.1, GLD-1 TGE inh 2.0, eLon inh -11.4, EBV gp42 inh -1.3 and MCL1 BIM primary -2.4.
`Cc1ccc(S(=O)(=O)n2cc(-c3ccccc3)c(N)n2)cc1` gave BCLXL inh -1.9, GLD-1 TGE inh 10.9, eLon inh 15.0*, EBV gp42 inh -9.7, MCL1 BIM primary 0.6 and E coli Lon conf -1.7.
`CN(C(=O)C(C)(C)C)[C@H]1C[C@H]2c3[nH]c4ccccc4c3CCN2C(=O)[C@H]1CO` gave eLon inh 14.2* and E coli Lon conf -10.7.
For Cc1cc(C(=O)CSc2nnc(-c3ccncc3)n2-c2ccccc2)c(C)n1C the results were BCLXL inh 12.0, MEX-5 binding -0.6, GLD-1 TGE inh 16.2, eLon inh 18.7*, EBV gp42 inh 6.3, MCL1 BIM primary 10.2 and E coli Lon conf -73.2.
`O=C(NCC1CCCN1S(=O)(=O)c1cccs1)C(=O)Nc1ccccc1Cl` (configuration not stated) gave BCLXL inh 11.2, MEX-5 binding 3.7, GLD-1 TGE inh -1.1, eLon inh 21.7*, MCL1 BIM primary 9.2 and E coli Lon conf -15.0.
For CCCOC(=O)C1C2C=CC(C2)C1C(=O)OCC(=O)c1ccccc1 (configuration not stated) the results were BCLXL inh 3.1, MEX-5 binding -0.4, GLD-1 TGE inh 6.8, eLon inh 25.5*, EBV gp42 inh 9.6, MCL1 BIM primary 7.0 and E coli Lon conf 86.9*.

High-throughput results (PubChem)
